For orientation: inhibition means the drop in the measured response relative to a control, in per cent.

Active and inactive are the calls of the source.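 How the source made its calls: active means compounds giving at least 50% inhibition in the cell-based MKP-3 phosphatase rescue imaging test; inactive means the rest.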

Test system in the first assay: not listed separately
Kind of assay: DUSP6 inhibitors restoring Erk phosphorylation by chemical complementation, primary imaging in DUSP6-transfected HeLa (AID 609).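 On inhibition: phospho-Erk level distribution per well compared with pooled transfected vehicle control wells.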 Particulars: HeLa MKP-3 transfected, phospho-Erk imaging KS statistic; measured here: nuclear pErk red intensity z-score; at 10 µM; stronger effect = higher value; cells stimulated with TPA for 15 min.
As to `O=C(c1ccccc1F)N1CCC(N2CCCCCC2)CC1`, the z-score was -0.289.
As to `CCOc1ccc(CCNC(=O)C(O)c2ccccc2)cc1` (stereo not drawn), the z-score was -0.425.
On the same count and under the same terms, the figure for `CCN(CC)CCN1C(=O)C(=O)/C(=C(/O)c2ccc(C)cc2)C1c1cccnc1` (stereo not drawn) is 0.527; for `C=CCOC(=O)C1=C(C)NC(SCC(=O)N(CC)CC)=C(C#N)C1c1ccco1` (stereo not drawn) it is 0.117; for `CCOC(=O)CSc1nc(N)c(C#N)c(-c2ccc(OC)cc2)c1C#N` it is 1.28.
The same measure, in the same setting: the figure for `COc1ccc(OC)c(NC(=O)CSC2=C(C#N)C(c3ccco3)C3=C(CCCC3=O)N2)c1` (stereo not drawn) is 0.62.
In turn, `CCCOc1ccc(N2C(=O)CC(N(Cc3ccc(S(N)(=O)=O)cc3)C(=O)CC)C2=O)cc1` (stereo not drawn) returned a z-score of 0.905.
Turning to `Cc1ccc2[nH]c3c(c2c1)CCCC3C(N)=O` (stereo not drawn), the z-score was -1.27.
Molecule `COc1ccc(C=NCCC2(O)CC(C)N(C)CC2C)cc1` (stereo not drawn) gave a z-score of -1.22.
`CC(C)(C)C1CCC2(CC1)C(C#N)=C(SCC(=O)Nc1ccccc1)NC(=O)C2C#N` (stereo not drawn) showed a z-score of -0.683.
With `CC1(C)Cc2c(C#N)c(NCCc3ccccc3)nc(-c3ccco3)c2CO1`, the z-score is 0.237.
In the case of `CCOC(=O)c1cc2cc(OC)ccc2[nH]1`, the z-score amounted to 0.163.
Same read-out and setting: the value for `COC(=O)CSC1=C(C#N)C(=O)NC2(CCCCC2)S1` was 0.767; that for `CCOC(=O)CC1=C(C(=O)OCC)C(c2ccc(OC)c(OC)c2)C(C#N)=C(N)O1` (stereo not drawn) was -1.45; that for `COC(=O)c1ccc(OC(=O)c2ccc(OC)c(OC)c2)c(OC)c1` was -0.151.
On the same count and under the same terms, the figure for `CCOc1ccc(/C(O)=C2/C(=O)C(=O)N(CCN(C)C)C2c2ccccc2)cc1Cl` (stereo not drawn) is -1.22.
For `O=CN1CCN(C(=O)CN2C(=O)c3ccccc3C2=O)CC1`, the z-score was -1.29.
The molecule `CC(C)Oc1ccc(Cc2c(O)nc(NCCCN(C)C)[nH]c2=O)cc1` came in with a z-score of -0.785.
Still for that read-out and setting: the value for `CC(=O)c1c(C)c2c(n1CCN(C)C)CCCC2` was 1.25; that for `Cc1ccc(C2C(C(=O)c3cc4ccccc4o3)=C(O)C(=O)N2CCCN(C)C)cc1` (stereo not drawn) was 0.773; that for `COC(=O)c1ccc(=O)n(Cc2ccco2)c1` was -0.83.
Regarding `COc1ccc(OC)c(NC(=O)CSc2nnc(-c3ccco3)n2-c2ccc(C(=O)O)cc2)c1`, the z-score was -0.476.
In the case of `Cn1c(NCCN2CCCCC2)cc(=O)n(C)c1=O`, the z-score was -0.233.
The molecule `N#CC1=C(N)NC(SCc2ccc(F)cc2)=C(C#N)C12CCCCC2` displayed a z-score of -0.195.
As to `Cc1nc2oc(C(=O)c3ccc(Br)cc3)c(N)c2c2c1COC(C)(C)C2`, the z-score was -0.664.
`Cc1nnc2n(Cc3ccccc3)c(=O)c3c4c(sc3n12)CN(Cc1ccccc1)CC4` had a z-score of 0.467.
`N#CCSc1nc2sc3c(c2c(=O)n1C1CCCCC1)CCCC3` yielded a z-score of 1.09.
`COc1cccc(/C=C2/CN(C)CC3=C2OC(N)=C(C#N)C3c2cccc(OC)c2)c1` (stereo not drawn) showed a z-score of -1.64.
`Cc1noc(NS(=O)(=O)c2ccc(NC(=O)COc3ccccc3)cc2)c1C` returned a z-score of -0.0095.
For the molecule `COc1ccccc1-c1nnc2sc(COc3ccccc3)nn12`, the z-score was 2.54.
As to `CCc1nnc(NC(=O)CSc2nc(C)c3c(c2C#N)CCCC3)s1`, the z-score is -0.0712.
As to `Cn1c(=O)c2c(nc(SCCN3CCCCC3)n2Cc2ccc(Cl)cc2)n(C)c1=O`, the z-score was -1.54.
`Cc1ccc(C(=O)C2=C(O)C(=O)N(c3ncccn3)C2c2cccc(Cl)c2)o1` (stereo not drawn) gave a z-score of -0.321.
Molecule `COC(=O)C1=C(C)OC(N)=C(C#N)C1c1ccc(OC)c(OC)c1OC` (stereo not drawn) returned a z-score of -0.967.
In turn, `O=c1c(-c2ccc3c(c2)OCCO3)c(C(F)(F)F)oc2cc(O)cc(O)c12` displayed a z-score of -0.0254.
As to `C=CCNc1nc(-c2ccc(O)c(C(N)=O)c2)cs1`, the z-score stood at 0.332.
The molecule `C=CCOc1nc2c(c(=O)n(Cc3ccc(Cl)c(Cl)c3)c(=O)n2C)n1C` registered a z-score of -1.45.
Molecule `S=c1nc(-c2ccccc2)[nH]n1-c1ccccc1` displayed a z-score of -0.637.
With `O=C(O)CC(NCc1ccco1)C(=O)OCC1CCCO1` (stereo not drawn), the z-score is -0.884.

In another assay the target is Dual specificity protein phosphatase 6 (Homo sapiens) (UniProt Q16828). The description is as above. Conditions: HeLa MKP-3 transfected, phospho-Erk imaging KS statistic; at 10 µM; stronger effect = higher value; cells stimulated with TPA for 15 min.
Chain of Dual specificity protein phosphatase 6 (Homo sapiens) (Q16828 whole entry, looked up): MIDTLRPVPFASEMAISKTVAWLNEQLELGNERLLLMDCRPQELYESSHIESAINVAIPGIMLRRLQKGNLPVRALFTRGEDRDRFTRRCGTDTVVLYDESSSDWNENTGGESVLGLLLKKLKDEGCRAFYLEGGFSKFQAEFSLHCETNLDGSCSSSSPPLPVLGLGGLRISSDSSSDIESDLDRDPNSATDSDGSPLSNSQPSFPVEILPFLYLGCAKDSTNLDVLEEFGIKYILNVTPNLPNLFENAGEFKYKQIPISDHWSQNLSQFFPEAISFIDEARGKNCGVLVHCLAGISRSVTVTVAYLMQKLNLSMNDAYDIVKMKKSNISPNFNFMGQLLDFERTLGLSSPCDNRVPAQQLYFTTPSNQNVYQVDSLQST
Turning to `O=C(c1ccccc1F)N1CCC(N2CCCCCC2)CC1`, the inhibition was 15.1% (inactive).
Consider `CCOc1ccc(CCNC(=O)C(O)c2ccccc2)cc1` (stereo not drawn), for which the inhibition was 5.57% (inactive).
Regarding `CCN(CC)CCN1C(=O)C(=O)/C(=C(/O)c2ccc(C)cc2)C1c1cccnc1` (stereo not drawn), the inhibition was -5.89% (inactive).
Turning to `C=CCOC(=O)C1=C(C)NC(SCC(=O)N(CC)CC)=C(C#N)C1c1ccco1` (stereo not drawn), the inhibition was -5.89% (inactive).
Same read-out and setting: the value for `CCOC(=O)CSc1nc(N)c(C#N)c(-c2ccc(OC)cc2)c1C#N` was 24.7% (inactive).
As to `COc1ccc(OC)c(NC(=O)CSC2=C(C#N)C(c3ccco3)C3=C(CCCC3=O)N2)c1` (stereo not drawn), the inhibition is -6.59% (inactive).
On to `CCCOc1ccc(N2C(=O)CC(N(Cc3ccc(S(N)(=O)=O)cc3)C(=O)CC)C2=O)cc1` (stereo not drawn), for which the inhibition is -7.28% (inactive).
For `Cc1ccc2[nH]c3c(c2c1)CCCC3C(N)=O` (stereo not drawn), the inhibition was -16.8% (inactive).
Regarding `COc1ccc(C=NCCC2(O)CC(C)N(C)CC2C)cc1` (stereo not drawn), the inhibition is -7.01% (inactive).
On to `CC(C)(C)C1CCC2(CC1)C(C#N)=C(SCC(=O)Nc1ccccc1)NC(=O)C2C#N` (stereo not drawn), for which the inhibition was 9.39% (inactive).
In the case of `CC1(C)Cc2c(C#N)c(NCCc3ccccc3)nc(-c3ccco3)c2CO1`, the inhibition was 22.3% (inactive).
For the molecule `CCOC(=O)c1cc2cc(OC)ccc2[nH]1`, the inhibition is 5.57% (inactive).
On to `COC(=O)CSC1=C(C#N)C(=O)NC2(CCCCC2)S1`, for which the inhibition was -11.5% (inactive).
Same read-out and setting: the figure for `CCOC(=O)CC1=C(C(=O)OCC)C(c2ccc(OC)c(OC)c2)C(C#N)=C(N)O1` (stereo not drawn) is 4.25% (inactive).
Same read-out and setting: the figure for `COC(=O)c1ccc(OC(=O)c2ccc(OC)c(OC)c2)c(OC)c1` is 11.4% (inactive); for `CCOc1ccc(/C(O)=C2/C(=O)C(=O)N(CCN(C)C)C2c2ccccc2)cc1Cl` (stereo not drawn) it is 2.92% (inactive).
Turning to `O=CN1CCN(C(=O)CN2C(=O)c3ccccc3C2=O)CC1`, the inhibition is 11.4% (inactive).
`CC(C)Oc1ccc(Cc2c(O)nc(NCCCN(C)C)[nH]c2=O)cc1`: the inhibition is -2.07% (inactive).
In the case of `CC(=O)c1c(C)c2c(n1CCN(C)C)CCCC2`, the inhibition was -11.5% (inactive).
Consider `Cc1ccc(C2C(C(=O)c3cc4ccccc4o3)=C(O)C(=O)N2CCCN(C)C)cc1` (stereo not drawn), for which the inhibition was -2.91% (inactive).
Same read-out and setting: the figure for `COC(=O)c1ccc(=O)n(Cc2ccco2)c1` is -6.48% (inactive).
As to `COc1ccc(OC)c(NC(=O)CSc2nnc(-c3ccco3)n2-c2ccc(C(=O)O)cc2)c1`, the inhibition is 11.9% (inactive).
In the case of `Cn1c(NCCN2CCCCC2)cc(=O)n(C)c1=O`, the inhibition was -1.12% (inactive).
For the molecule `N#CC1=C(N)NC(SCc2ccc(F)cc2)=C(C#N)C12CCCCC2`, the inhibition was 6.04% (inactive).
In the case of `Cc1nc2oc(C(=O)c3ccc(Br)cc3)c(N)c2c2c1COC(C)(C)C2`, the inhibition is 24.7% (inactive).
As to `Cc1nnc2n(Cc3ccccc3)c(=O)c3c4c(sc3n12)CN(Cc1ccccc1)CC4`, the inhibition was -7.28% (inactive).
Take `N#CCSc1nc2sc3c(c2c(=O)n1C1CCCCC1)CCCC3`: the inhibition was 3.56% (inactive).
On the same count and under the same terms, the value for `COc1cccc(/C=C2/CN(C)CC3=C2OC(N)=C(C#N)C3c2cccc(OC)c2)c1` (stereo not drawn) was -1.12% (inactive); that for `Cc1noc(NS(=O)(=O)c2ccc(NC(=O)COc3ccccc3)cc2)c1C` was -11.5% (inactive); that for `COc1ccccc1-c1nnc2sc(COc3ccccc3)nn12` was -16.8% (inactive).
For `CCc1nnc(NC(=O)CSc2nc(C)c3c(c2C#N)CCCC3)s1`, the inhibition was -0.674% (inactive).
As for `Cn1c(=O)c2c(nc(SCCN3CCCCC3)n2Cc2ccc(Cl)cc2)n(C)c1=O`, the inhibition was 21% (inactive).
In the case of `Cc1ccc(C(=O)C2=C(O)C(=O)N(c3ncccn3)C2c2cccc(Cl)c2)o1` (stereo not drawn), the inhibition is 0.671% (inactive).
As for `COC(=O)C1=C(C)OC(N)=C(C#N)C1c1ccc(OC)c(OC)c1OC` (stereo not drawn), the inhibition was 26.5% (inactive).
`O=c1c(-c2ccc3c(c2)OCCO3)c(C(F)(F)F)oc2cc(O)cc(O)c12`: the inhibition is 1.9e-07% (inactive).
Regarding `C=CCNc1nc(-c2ccc(O)c(C(N)=O)c2)cs1`, the inhibition is 7.48% (inactive).
In the case of `C=CCOc1nc2c(c(=O)n(Cc3ccc(Cl)c(Cl)c3)c(=O)n2C)n1C`, the inhibition is -2.91% (inactive).
Regarding `S=c1nc(-c2ccccc2)[nH]n1-c1ccccc1`, the inhibition was 11.4% (inactive).
Same read-out and setting: the value for `O=C(O)CC(NCc1ccco1)C(=O)OCC1CCCO1` (stereo not drawn) was 5.26% (inactive).

The values are drawn from PubChem BioAssay.
